Assay outcomes (PubChem)
MCF10A rereplic – DNA re-replication induction in MCF 10a cells; MCF 10A DNA re-replication, Hoechst nuclear intensity, 48 h; Potency, µM (highest dose often 46.1 µM), inactives show at the top dose activity, positive = re-replication, actives largely listed as activators; 2.9% of 350,000 active; note: potency is the fitted concentration of half-maximal effect; % of control where 0% means no effect; nearly all actives have a fitted effect of over 50% in size
Gal4-VP16 FLuc – counter-screen for ROR gamma inhibitors: Gal4-VP16 reporter; Drosophila S2 Gal4-VP16 UAS-luciferase, luminescence, 20 h; Potency, µM (top dose mostly 53.6 µM), without a hit: at the highest dose activity, negative = inhibition, usual class: inhibitors; 3.5% of 310,000 active; AID 2546;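 note: Gal4-VP16 expression switched on by copper sulfate through the metallothionein promoter; potency is the fitted concentration of half-maximal effect; % is set by controls: 0 for no effect and ±100 for the full control effect; nearly all actives have a fitted effect of over 50% in size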
IL1B secr inh – inhibitors of inflammasome signaling (IL-1 beta secretion); THP-1 LPS/ATP IL-1B secretion, AlphaLISA, 16 h; stronger effect = lower value; AID 743279; 4.7% of 360,000 active; activity change, % at 57.5 µM; in the data active = activity change below about -50%; inconclusive = mostly about -30% to -49%; note: % is set by controls: 0 for no effect and ±100 for the full control effect
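THP-1 cells pretreated 1 hr with compounds (up to 57.5 uM final), then stimulated with LPS (250 ng/mL final) plus ATP (1.25 mM final); secreted IL-1B measured by AlphaLISA after 16 hr, decreased signal indicating inhibition.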
SW480 rereplic – DNA re-replication induction in SW480 cells; 1.8% of 340,000 active; Potency, µM (highest dose often 46.1 µM), for the others: top-dose re-replication activation, usual class: activators; SW480 DNA re-replication, Hoechst DNA content imaging, 48 h; note: potency is the fitted concentration of half-maximal effect; % of control where 0% means no effect; nearly all actives have a fitted effect of over 55% in size
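Image-based read-out: total Hoechst fluorescence of nuclei (405 nm excitation, 500-530 nm emission), with hits raising the fraction of high-intensity nuclei. SW480 colon cells incubated 48 hr with compounds at 37 C.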
RORgamma inh – blocks mouse ROR gamma transcriptional activity | Drosophila S2 Gal4-RORgamma UAS-luciferase reporter, 20 h | Potency, µM (series often up to 53.6 µM), for inactives: top-dose activity change, negative = inhibition, most hits filed as inhibitors | 5.4% of 310,000 active | AID 2551; note: potency is the fitted concentration of half-maximal effect; % is set by controls: 0 for no effect and ±100 for the full control effect; nearly all actives have a fitted effect of over 60% in size
Target sequence (P51450 whole entry, looked up, the tested form may be a part): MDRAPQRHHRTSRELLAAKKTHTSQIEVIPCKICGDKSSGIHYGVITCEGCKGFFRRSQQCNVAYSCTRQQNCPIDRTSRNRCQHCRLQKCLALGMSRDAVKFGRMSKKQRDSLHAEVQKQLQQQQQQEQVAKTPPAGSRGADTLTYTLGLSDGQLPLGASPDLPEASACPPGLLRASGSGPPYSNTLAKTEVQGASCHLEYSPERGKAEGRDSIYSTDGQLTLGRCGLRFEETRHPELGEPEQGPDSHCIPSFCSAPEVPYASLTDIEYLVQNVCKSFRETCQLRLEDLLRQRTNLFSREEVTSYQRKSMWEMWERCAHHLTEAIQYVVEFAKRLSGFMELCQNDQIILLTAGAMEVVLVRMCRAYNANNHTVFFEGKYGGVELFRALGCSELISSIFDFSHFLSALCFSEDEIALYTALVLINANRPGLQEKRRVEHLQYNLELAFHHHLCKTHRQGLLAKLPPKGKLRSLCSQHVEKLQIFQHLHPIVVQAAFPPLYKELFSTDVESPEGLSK
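Drosophila S2 cells stably expressing Gal4-DBD/mouse RORγ fusion under metallothionein promoter plus UAS-luciferase; compound 1 h, then 700 uM CuSO4 induction for 20 h at ambient temperature; inhibition read as reduced luminescence.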
An asterisk follows results filed as active; ? = inconclusive; nt = no result given; [ ] = another dose, or the depositor's remark. Rows were chosen to be rich in hits. Some 11% of all compounds tested hit in one or more screens of this group. Unless noted, calls come from the whole dose curve; as a rule, active = well fitted curve in the direction sought with a large enough effect; inconclusive = small, poorly fitted or top-dose-only effect, or another doubt; inactive = no such curve, though single readings can be large; an effect the other way counts as inactive or inconclusive.

SMILES	MCF10A rereplic	Gal4-VP16 FLuc	IL1B secr inh	SW480 rereplic	RORgamma inh
CC(=O)c1cccc(NC(=S)NC(=O)c2ccc(C)cc2Cl)c1	2%	13µM*	14	-17%	11µM*
COCc1nnc(NC(=O)c2ccc(S(=O)(=O)N3CCCCCC3)cc2)o1	?	0.28µM*	15	11%	2.2µM*
Cc1cccc(CSc2nc(N)c(C#N)c(-c3cccs3)c2C#N)c1	18%	?	-54*	1%	?
Cc1cc(=O)n(Cc2ccccc2)c2ccccc12	-1%	10%	16	12%	-14%
Cc1[nH]c(C(=O)N/N=C/c2ccc(C(=O)O)cc2)c(C)c1C(=O)N/N=C/c1ccc(C(=O)O)cc1	-1%	5%	-12	-4%	-29%
CCc1ccc(Nc2nc(N)nc(CSc3nc4ccccc4s3)n2)cc1	-3%	?	21	2%	13µM*
CCc1ccc(NC(=O)C/C(C)=N/NC(=O)COc2ccccc2C)cc1	14%	16%	11	-5%	-32%
CCc1nc(N(CC)CC)c2oc3ccccc3c2n1	16%	?	18	1%	14µM*
COc1ccc(OCc2cc(C(=O)NC(C)Cc3cnccn3)no2)c(Cl)c1 (stereo unspecified)	0%	?	18	-5%	34%
COc1ccc(CNC(=O)Nc2nnc([C@@H]3C[C@H](O)[C@@H](CO)O3)s2)cc1	nt	nt	-21	nt	nt
COc1ccc(OC)c(C2=CC(=O)C[C@H](c3ccc4c(c3)OCO4)C2)c1	?	nt	6	?	nt
Cc1ccc2nc(N3C(=O)C(O)=C(C(=O)c4ccc(C)o4)C3c3ccco3)sc2c1 (stereo unspecified)	18µM*	nt	20	10%	nt
Cc1nc([N+](=O)[O-])c(Br)n1CC(=O)c1ccc(Br)cc1	?	?	-84*	?	11µM*
CCn1c(CNC(=O)C(C)(C)C)nc2ccccc21	0%	-2%	-9	-6%	21%
Cc1ccsc1C1Nc2ccccc2C(=O)N1O (stereo unspecified)	1%	?	8	16µM*	16µM*
COc1ccc(/C=C/C(=O)c2ccccc2)c(OC)c1	-1%	-7%	0	?	16%
C=CCn1c(SCC(=O)N(CC)C2CCS(=O)(=O)C2)nc2scc(-c3ccccc3)c2c1=O (stereo unspecified)	?	nt	-26	-4%	nt
CS(=O)(=O)N1CCC2(CCN(c3ccccc3)CC2)CC1	nt	8%	nt	nt	28%
CCCc1nc2ccccc2n1CCc1ccccc1	15%	-29%	-6	1%	7.1µM*
C=CCn1c(C)cc(C(=O)Cn2ncc(Cl)c(Cl)c2=O)c1C	5.8µM*	?	-102*	2.9µM*	?
Cc1cccc(C)c1NC(=O)Cn1cc(C=O)c2ccccc21	1%	?	35	4%	?
CC(=O)Nc1nc2c(s1)CCc1ccccc1-2	?	-2%	7	-16%	-2%
CCCc1c(C(=O)N/N=C(\C)c2ccc(CC(C)C)cc2)nnn1-c1nonc1N	nt	nt	4	nt	nt
Cc1c(Cl)cn2c(=O)cc(CN3CCN(c4ccccc4)CC3)nc2c1Cl	-1%	6%	43	1%	2%
CCOc1ccc(NC(=S)Nc2ccccc2C2CC2)cc1	19%	11µM*	-13	-4%	2.8µM*
SMILES	MCF10A rereplic	Gal4-VP16 FLuc	IL1B secr inh	SW480 rereplic	RORgamma inh
CCOc1ccc(S(=O)(=O)Nc2cccc(OC)c2)cc1	?	18µM*	36	?	-31%
COc1ccccc1Nc1nc(N)nc(CSC(=S)N2CC(C)CC(C)C2)n1 (stereo unspecified)	20%	25µM*	-3	1%	?
COc1cc(/C=N/NC(N)=S)ccc1OCC(=O)Nc1ccc(C)c(C)c1	15µM*	?	-15	?	11µM*
CCC(CO)Oc1cc(NCc2ccc(F)cc2)c2ncn(C(C)C)c2c1 (stereo unspecified)	23µM*	nt	0	?	nt
CC(C)(C)c1ccc2c(c1)OC(C(=O)N/N=C\c1ccccn1)CO2 (stereo unspecified)	?	18µM*	?	-1%	?
O=[N+]([O-])c1cccc(-c2ccc(/C=N/NC(=S)Nc3ccccc3)o2)c1	22%	2.5µM*	4	13%	0.089µM*
CC(=O)Nc1ccc(SCC(=O)NC(=O)c2ccc(S(=O)(=O)N(C)C)cc2)cc1	0%	nt	-17	-1%	nt
COCOCCn1cc(CN2CCS(=O)(=O)N(Cc3ccc(-c4ccc(Cl)c(Cl)c4)cc3)C(C(C)C)C2=O)nn1 (stereo unspecified)	nt	nt	-28	nt	nt
O=C(Cn1nc(C(F)F)cc1C(F)F)NNC(=S)Nc1ccc(F)cc1	-1%	-8%	4	0%	-40%
Cc1nn(-c2ccc(N3CCCCC3)nn2)c(C)c1CCC(=O)Nc1cc(F)ccc1F	13%	-2%	-81*	17%	-13%
CCOc1ccccc1NC(=O)/C(C#N)=C/c1c(C)nn(-c2ccccc2)c1Cl	?	-21%	-51*	0%	20%
Cc1ccc(CN2C(=O)[C@H]3Cc4c([nH]c5ccccc45)C(C)(C)N3C2=O)cc1	21µM*	nt	nt	?	nt
Cc1ncc(NS(=O)(=O)c2ccc(N)cc2)nc1C	2%	nt	4	-5%	nt
CC1(C)CC(=O)C/C(=N\NC(=S)NCc2ccccc2)C1	-6%	?	-7	-7%	14µM*
Cc1ccc(-c2nnc(N3CCN(C(=O)c4ccco4)CC3)c3ccccc23)cc1	-3%	?	-63*	3%	-2%
CCNC(=O)CN(c1ccc(C)cc1)S(=O)(=O)c1ccccc1	-2%	11%	-9	3%	-12%
Cc1ccc(C)c(C(O)c2ncc(-c3ccc4ccccc4c3)[nH]2)c1 (stereo unspecified)	nt	nt	19	nt	nt
CN(C)/C=C/C(=O)/C=C/c1cn(-c2ncc(C(F)(F)F)cc2Cl)c2ccccc12	3.7µM*	-6%	-8	?	?
CC1(C(=O)NS(=O)(=O)c2ccccc2Cl)CCN1C(=O)CCc1cccs1 (stereo unspecified)	nt	nt	8	nt	nt
CCOC(=O)c1c(CSc2ccccc2)n(C)c2ccc(O)c(CN3CCN(C)CC3)c12	-1%	0%	0	1%	-7%
Cc1cccc(C)c1NC(=O)CNC(=O)CN1C(=O)NC2(CCc3ccccc32)C1=O (stereo unspecified)	2%	nt	17	-1%	nt
O=C(O)c1ccc(CN2C(=O)CSC2=S)cc1	5.2µM*	?	-20	14%	10µM*
O=C(Nc1ccccc1)N1CCC(=S)Nc2ccccc21	1%	-4%	22	-2%	-35%
CC(=O)Nc1ccc(N2C(=O)CC(Sc3nc(C)cc(C)n3)C2=O)cc1 (stereo unspecified)	3%	3%	23	0%	-7%
CC(C)NC(=O)N1CC[C@@]2(CCCN(C(=O)c3ccncc3)C2)C1	nt	8%	nt	nt	-12%
COc1cc(/C=C2\CC/C(=C\c3cc(OC)c(O)c(OC)c3)C2=O)cc(OC)c1O	?	?	-103*	?	?
COc1ccc(/C=C/C(=O)c2ccc3c(c2)OCO3)c(OC)c1	14%	-6%	?	?	-14%
